The text below walks through data of PubChem BioAssay AID720711 (National Center for Advancing Translational Sciences (NCATS), 2013).

Among all 360,000 compounds or so, about 290 (0.081%) were called active. Entries that show only a call come without a potency. Calls come from the whole dose curve; as a rule, active = well fitted activation curve with a large enough effect; inconclusive = small, poorly fitted or top-dose-only effect; inactive = no such curve, though single readings can be large or run the other way. The full list was thinned out, with actives kept by preference.
Potency is the fitted concentration of half-maximal effect.

The target of this assay is Rap guanine nucleotide exchange factor 4 (Homo sapiens) (UniProt Q8WZA2). The assay is described as follows: qHTS for Agonist of cAMP-regulated guanine nucleotide exchange factor 4 (EPAC2): primary screen. Note: nearly all actives have a fitted effect of over 50% in size. The settings on record: biochemical qHTS; Potency: EPAC2 activation; series mostly up to 154 µM. In outline: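 qHTS, titration series. 100 nM EPAC2 / 250 nM Rap1B-BODIPY-GDP / 50 uM GDP; RT; ex 480/em 540 nm, 5-min reads to 30 min. Norm. to 6.5 mM cAMP = activation.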
Sequence of Rap guanine nucleotide exchange factor 4 (Homo sapiens) (Q8WZA2 whole entry, looked up): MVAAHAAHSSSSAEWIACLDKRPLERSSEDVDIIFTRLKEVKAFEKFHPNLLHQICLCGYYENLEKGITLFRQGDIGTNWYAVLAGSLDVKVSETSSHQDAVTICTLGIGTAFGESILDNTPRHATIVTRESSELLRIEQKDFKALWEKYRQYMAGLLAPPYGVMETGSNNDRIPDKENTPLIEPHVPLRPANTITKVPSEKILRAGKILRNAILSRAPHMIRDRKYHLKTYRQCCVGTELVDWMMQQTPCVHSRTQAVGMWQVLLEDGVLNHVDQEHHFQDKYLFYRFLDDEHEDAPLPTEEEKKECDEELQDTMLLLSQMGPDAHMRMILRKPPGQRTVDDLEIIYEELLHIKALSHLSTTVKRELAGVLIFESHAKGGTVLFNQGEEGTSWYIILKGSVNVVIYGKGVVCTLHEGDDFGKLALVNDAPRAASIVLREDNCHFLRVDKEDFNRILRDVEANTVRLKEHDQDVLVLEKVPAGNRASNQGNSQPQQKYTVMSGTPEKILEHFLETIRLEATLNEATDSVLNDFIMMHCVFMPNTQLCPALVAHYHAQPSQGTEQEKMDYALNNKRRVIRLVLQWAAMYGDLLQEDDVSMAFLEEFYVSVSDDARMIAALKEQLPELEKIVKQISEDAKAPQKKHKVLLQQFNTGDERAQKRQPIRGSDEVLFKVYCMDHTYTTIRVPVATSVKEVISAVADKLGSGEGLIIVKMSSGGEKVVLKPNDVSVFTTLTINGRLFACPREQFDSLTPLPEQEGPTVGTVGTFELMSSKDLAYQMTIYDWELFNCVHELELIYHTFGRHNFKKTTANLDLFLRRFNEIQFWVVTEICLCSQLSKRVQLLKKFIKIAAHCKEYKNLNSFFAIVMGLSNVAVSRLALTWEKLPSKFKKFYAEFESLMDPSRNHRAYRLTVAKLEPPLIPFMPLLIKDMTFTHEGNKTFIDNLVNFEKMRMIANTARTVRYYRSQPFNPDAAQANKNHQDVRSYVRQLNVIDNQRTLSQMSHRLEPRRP
On the technique in general: Quantitative high-throughput screening tests each substance at several concentrations.
In the case of `Cc1ccc(N=C2SCCCN2C(=O)c2cccc(N3C(=O)CCC3=O)c2)cc1Cl`, the Potency result was “inactive”.

As to `COc1ccc(NC(=O)C(=O)NCC(c2ccco2)N2CCc3ccccc3C2)cc1` (stereo not given), the Potency entry was “inactive”.

As to `COCCNC(=O)C1C(=O)Nc2ccccc2C(=O)N1c1ccc2c(c1)OCCO2` (stereo not given), the Potency result is “inactive”.

Consider `CC(=O)c1nc(N2C(=O)C3CC=C(C)CC3C2=O)sc1C` (stereo not given), for which the Potency result is “inactive”.

As for `CCCC(=O)NC(=S)Nc1ccc(CN2CCOCC2)cc1`, the Potency result is “inactive”.

Consider `CCN(CC)C(=O)CSC(Nc1cccc(F)c1)=C(C#N)C#N`, for which the Potency result was “inactive”.

For the compound `O=C(COc1ccc(S(=O)(=O)N2CCOCC2)cc1Cl)N1CCOCC1`, the Potency result is “inactive”.

As to `CCNC(=O)N1CCN(S(=O)(=O)c2ccc3c(c2)OCCCO3)CC1`, the Potency entry is “inactive”.

With `NC(=O)C1CCN(C(=O)c2ccc3c(=O)n(Cc4cccc(Br)c4)c(=S)[nH]c3c2)CC1`, the Potency result was “inactive”.

As for `COc1ccccc1CNS(=O)(=O)c1cc2c3c(c1)CCC(=O)N3CCC2`, the Potency result was “inactive”.

As to `CCCCc1nc2cc(C(=O)N3CCCCC3CCO)ccc2o1` (stereo not given), the Potency result was “inactive”.

Turning to `CCc1ccccc1N(CC(=O)NCC1CCCO1)C(=O)CCC(=O)Nc1nccs1` (stereo not given), the Potency entry was “inactive”.

As for `CCCCn1c(N)c(N(CCC(C)C)C(=O)c2ccc(COc3ccccc3)o2)c(=O)[nH]c1=O`, the Potency result is “inactive”.

Consider `CCOC(=O)c1cc2n(c1N)-c1ccccc1C2=O`, for which the Potency is 89.1 µM (active).

As for `COCc1cc(C(C)=O)ccc1OC`, the Potency result was “inactive”.

With `COc1ccc2c(CC(=O)OCC(=O)NC(N)=O)coc2c1`, the Potency entry was “inactive”.

With `COCC1CCN(C(=O)C2CCC(=O)N(CC3CCCCC3)C2)CC1` (stereo not given), the Potency result was “inactive”.

Turning to `CCOC(=O)[C@]12CCCC=C1N(CCC1=CCCCC1)C(=O)[C@H](CC(=O)N1CCCCC1)C2`, the Potency entry was “inactive”.

In the case of `CCOc1cccc(C(=O)Nc2cnn(Cc3ccccc3)c2)c1`, the Potency result was “inactive”.

For the compound `Cn1c(=O)[nH]c(=O)c2c1[nH]c(=S)n2Cc1ccccc1`, the Potency entry was “inactive”.

Take `COc1ccccc1CCNC(=O)c1c(C)nn(CC(C)C)c1Cl`: the Potency result was “inactive”.

Take `Cc1ccc(N=Cc2c(O)n(-c3nccs3)c(=O)c3ccccc23)c(C)c1`: the Potency was 70.8 µM (active).

On to `O=C(NC1(C(F)(F)F)N=C2SCCN2C1=O)c1ccco1` (stereo not given), for which the Potency result was “inactive”.

Consider `Cc1cc(-c2ccccc2)n2nc(C)c(-c3ccccc3)c2n1`, for which the Potency result was “inactive”.

`CCOC(=O)/C(C#N)=C/c1ccc(N2CCCCC2)cc1`: the Potency is 79.4 µM (active).

Turning to `O=C(O)CCCn1c(=O)c2cccn2c2ccc(F)cc21`, the Potency result was “inactive”.

In the case of `COCCNc1nc2nonc2nc1N(C)Cc1ccc(C)cc1`, the Potency entry is “inactive”.

With `CN(Cc1nc2ccccc2c(=O)[nH]1)Cc1cc(=O)oc2ccc3ccccc3c12`, the Potency entry is “inactive”.

On to `CCOC(=O)c1c(NC(=S)Nc2ccccc2)sc2c1CCN(C)C2`, for which the Potency entry is “inactive”.

Regarding `Cc1cc(C)cc(N(CC(=O)NCC2CCCO2)S(=O)(=O)c2c(C)noc2C)c1` (stereo not given), the Potency result was “inactive”.
